# According to PubChem BioAssay (NCATS):
# Activity calls are given as the source filed them. The rule behind the calls is not given here.
# Tested on: HIV-1 nucleocapsid protein NCp7 (binding to TG oligonucleotide)
# Assay: HIV Nucleocapsid (AID 346);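 note: potency is for inhibitors that block NC binding and lower polarization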
# Conditions: HIV-1 NC / fluorescein-TGTGTGTG probe, fluorescence polarization
# Method in brief: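 NCp7 100 nM + fluorescein TG4xF 10 nM; Hepes pH 7.5/250mM NaCl/1uM ZnCl2/0.004% PEG 20000; 1 hr RT; FP, 45 s exposure; oligo-only wells as negative control.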
# Potency is the fitted concentration of half-maximal effect.
row,SMILES,Potency
1,O=C(c1cc(C(F)(F)F)cc(C(F)(F)F)c1)N1CCC2(CC1)CN(c1ccccc1)C2,> 20 µM (inactive)
2,O=C(c1ccco1)N1CCC2(CC1)CN(c1cccc(-c3ccccc3)c1)C2,> 20 µM (inactive)
3,O=C(c1cc(C(F)(F)F)cc(C(F)(F)F)c1)N1CCC2(CC1)CN(c1ccncc1)C2,> 20 µM (inactive)
4,Clc1ccccc1-c1cc(NCCN2CCOCC2)ncn1,> 20 µM (inactive)
5,CN(C)c1ccc(-c2cc(N(C)Cc3ccco3)ncn2)cc1,> 20 µM (inactive)
6,N#Cc1ccc(CN2CC3(CCN(C(=O)c4cnccn4)CC3)C2)cc1,> 20 µM (inactive)
7,COc1ccccc1CNc1nc(-c2ccoc2)nc2ccccc12,> 20 µM (inactive)
8,Cc1noc(C)c1-c1nccc(N2CCOCC2)n1,> 20 µM (inactive)
9,FC(F)(F)c1ccccc1-c1cc(N2CCNCC2)ncn1,> 20 µM (inactive)
10,Cn1c(=O)c(-c2cccc(Cl)c2)nc2cncnc21,> 20 µM (inactive)
11,CC(C)CN1CC[C@@]2(CCCN(C(=O)c3ccco3)C2)C1,> 20 µM (inactive)
12,COc1cccc(Cn2c(=O)c(-c3ccc(F)cc3)nc3cnc(OC)nc32)c1,> 20 µM (inactive)
13,Cc1noc(C)c1C(=O)N1CCC2(CCCN(Cc3nccs3)C2)CC1,> 20 µM (inactive)
14,O=C(c1ccco1)N1CCC2(CCCN(c3ccccc3)C2)CC1,> 20 µM (inactive)
15,O=C(c1ccncc1)N1CCC[C@@]2(CCN(c3cccc(-c4ccccc4)c3)C2)C1,> 20 µM (inactive)
16,CCNc1ncc2nc(-c3ccc(F)cc3)c(=O)n(-c3ccc(OC)cc3)c2n1,> 4 µM (inactive)
17,N#Cc1cccc(-c2nc(N3CCNCC3)c3ccccc3n2)c1,> 20 µM (inactive)
18,O=C(c1ccncc1)N1CCC2(CCCN(c3ccccn3)C2)CC1,> 20 µM (inactive)
19,N#CCCn1c(=O)c(-c2cccs2)nc2cnc(Oc3cccc(Cl)c3)nc21,> 4 µM (inactive)
20,O=S(=O)(c1ccccc1)N1CCC2(CCCN(c3ncccn3)C2)CC1,> 20 µM (inactive)

row,SMILES,Potency
1,Cc1noc(C)c1-c1nc(N2CCN(C)CC2)c2ccccc2n1,> 20 µM (inactive)
2,COc1ccc(C(=O)N2CCC3(CC2)CN(C(=O)Nc2ccccc2)C3)cc1,> 20 µM (inactive)
3,CC(=O)N1CCC2(CCN(Cc3ccncc3)CC2)CC1,> 20 µM (inactive)
4,CN(C)c1ncnc2ccc(-c3ccccc3C(F)(F)F)cc12,> 20 µM (inactive)
5,c1cncc(-c2ccc3ncnc(NCCN4CCOCC4)c3c2)c1,> 20 µM (inactive)
6,c1csc(CNc2nc(-c3ccoc3)nc3ccccc23)c1,> 20 µM (inactive)
7,CS(=O)(=O)N1CCC2(CCCN(c3ncccn3)C2)CC1,> 20 µM (inactive)
8,COc1ccc(-c2nc3cnc(OC)nc3n(-c3ccc(OC)cc3)c2=O)cc1,> 20 µM (inactive)
9,Cc1noc(C)c1-c1cc(NCCN2CCOCC2)ncn1,> 20 µM (inactive)
10,FC(F)(F)c1cc(CN2CC[C@@]3(CCCNC3)C2)cc(C(F)(F)F)c1,> 20 µM (inactive)
11,O=c1c(-c2cc(F)cc(F)c2)nc2cnc(N3CCNCC3)nc2n1-c1ccccc1,> 20 µM (inactive)
12,Cc1cccc(CNc2ncncc2-c2ccccc2Cl)c1,> 20 µM (inactive)
13,CN1CCN(c2ncc3nc(-c4ccccc4)c(=O)n(C)c3n2)CC1,> 20 µM (inactive)
14,COc1ccc(C(=O)N2CCC3(CCN(Cc4ccccc4)CC3)CC2)cc1,> 20 µM (inactive)
15,O=c1c(-c2ccc(Cl)cc2)nc2cnc(Nc3ccccc3)nc2n1C1CC1,> 20 µM (inactive)
16,Cc1cccc(CNc2ncnc3ccc(-c4ccc(C(=O)N(C)C)cc4)cc23)c1,> 20 µM (inactive)
17,Cc1cccc(CNc2ncnc3ccc(-c4ccccc4C#N)cc23)c1,> 20 µM (inactive)
18,Cn1c(=O)c(-c2ccc(F)cc2)nc2cncnc21,> 20 µM (inactive)
19,CC(C)CN1CCC2(CC1)CCN(C(=O)c1ccncc1)CC2,> 20 µM (inactive)
20,O=S(=O)(c1ccccc1)N1CCC[C@@]2(CCN(c3cccc(-c4ccccc4)c3)C2)C1,> 20 µM (inactive)
